This is a sample that favours compounds with a hit; in the whole collection about 2.4% have one here.
D2 PAM-1: HTS Assay for Positive Allosteric Modulators of the Human D2 Dopamine Receptor: Primary Screen for Potentiators. 340,000 compounds, 0.34% hits. HEK293 T-REx D2, calcium flux, EC20 dopamine potentiation. potentiation, % at 10 µM. D(2) dopamine receptor (Homo sapiens), P14416;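 active means potentiation over 3 SD above the plate norm, cut at about 30% in these data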; further: 0% is about no effect
Target sequence (P14416 whole entry, looked up): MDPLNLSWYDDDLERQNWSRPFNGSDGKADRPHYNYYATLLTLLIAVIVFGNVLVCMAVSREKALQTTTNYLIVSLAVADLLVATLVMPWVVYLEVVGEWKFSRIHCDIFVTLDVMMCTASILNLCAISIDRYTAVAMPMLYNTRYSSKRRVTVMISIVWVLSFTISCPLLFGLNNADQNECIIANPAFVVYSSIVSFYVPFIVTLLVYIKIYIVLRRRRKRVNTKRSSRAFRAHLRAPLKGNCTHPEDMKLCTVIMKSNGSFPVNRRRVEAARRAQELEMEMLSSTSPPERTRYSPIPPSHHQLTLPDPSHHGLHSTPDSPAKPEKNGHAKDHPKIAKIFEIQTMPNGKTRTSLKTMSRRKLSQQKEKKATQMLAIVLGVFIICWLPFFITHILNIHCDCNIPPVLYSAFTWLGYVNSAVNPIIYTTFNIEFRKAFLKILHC
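Cells plated with tetracycline inducer and held overnight at 30 C; calcium dye loaded 30–90 min at room temperature; baseline taken, compound added and read 180 s; EC20 dopamine then added and read 180 s.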
D2 antag: HTS Assay for Allosteric Antagonists of the Human D2 Dopamine Receptor: Primary Screen for Antagonists; inhibition, % at 10 µM; D(2) dopamine receptor (Homo sapiens), P14416; 340,000 compounds, 2% hits; HEK293 TREx D2 cells, calcium flux, dopamine EC80; in the data active means inhibition above about 30%; inactive means below that, where a call was filed; further: 0% is about no effect
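Measurement of antagonist activity uses fluorescent calcium dye in inducible HEK293 T-REx D2 cells: 10 s baseline, compound addition with 180 s read, EC80 dopamine addition with a further 180 s read.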
D2 ag-1: HTS Assay for Allosteric Agonists of the Human D2 Dopamine Receptor: Primary Screen for Agonists; D(2) dopamine receptor (Homo sapiens), P14416; 340,000 compounds, 0.53% hits; activation, % at 2 µM; HEK293 T-REx D2 cells, calcium flux agonist mode; AID 485358, 2010;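 active means activation over 3 SD above normal in the single-dose calcium agonist read, cut at about 30% in these data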; further: 0% is about no effect
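Calcium-flux readout, 1 cycle/sec over 180 s following compound pin transfer, in inducible HEK293 Trex D2 cells (force-coupled); dopamine controls included. Positive calcium responses during this window marked compounds as potential agonists.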
D2 PAM-2: Beta-Arrestin HTS for Positive Allosteric Modulators of the Human D2 Dopamine Receptor: Potentiators. D(2) dopamine receptor (Homo sapiens), P14416. DiscoveRx D2 beta-arrestin cells, luminescence, 90 min; 100% = 57 uM dopamine signal. potentiation, % (no concentration beside the values). 360,000 compounds, 0.23% hits; in the data active means potentiation above about 50%
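D2 cells co-treated with compound plus 50 nM dopamine (EC20) for 90 min at 37 deg C to detect potentiation. Beta-arrestin recruitment was read as enzyme-fragment luminescence after 1 h at ambient temperature. Full response was set by 57 uM dopamine.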
D2 ag-2: Beta-Arrestin HTS for Positive Allosteric Modulators of the Human D2 Dopamine Receptor: Agonists; DiscoveRx PathHunter D2 beta-arrestin, luminescence, 90 min; 100% = 57 uM dopamine signal; 360,000 compounds, 0.084% hits; D(2) dopamine receptor (Homo sapiens), P14416; activation, % (no concentration beside the values); in the data active means activation above about 40%
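DiscoveRx PathHunter D2 beta-arrestin cells (2,100/well) attached overnight, then compound-stimulated 90 min at 37 C in HBSS/10 mM HEPES/0.1% Tween-20 buffer; beta-galactosidase complementation read by luminescence after 1 h at ambient temperature. Dopamine 57 uM final (EC100) as control.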
The depositor's hits bear a star; x = no result given.

SMILES	D2 PAM-1	D2 antag	D2 ag-1	D2 PAM-2	D2 ag-2
Cc1cc(C(=O)CSc2nnc(N)s2)c(C)n1CCc1ccc(F)cc1	-5	43*	0	-14	-3
CCOc1cc2[nH]c(=O)n(CCCCC(=O)N3CCCCCC3)c(=O)c2cc1OCC	36*	16	1	-5	1
CC(C)c1ccc(S(=O)(=O)c2cn(CC(=O)Nc3ccc(F)cc3)c3ccccc3c2=O)cc1	-20	x	0	x	x
CCN1CCN(c2nnc(-n3cccc3C(=O)NCc3ccccc3OC)s2)CC1	-2	x	0	x	x
COc1ccc(Cl)cc1NC(=O)CN(C)C(=O)c1cc2c(s1)CCCC2	-14	46*	1	2	0
CCCn1c(-c2cccc([N+](=O)[O-])c2)nc2c1c(=O)[nH]c(=O)n2Cc1ccccc1	10	-5	2	-1	-4
Cc1cc(=O)[nH]c(-n2nc(C)cc2C)n1	-3	44*	1	0	-1
O=C(Nc1nc2ccccc2s1)c1cccc(S(=O)(=O)N2CCc3ccccc32)c1	x	x	x	-1	-2
COc1ccccc1C1CCN(c2cc(O)ccc2[N+](=O)[O-])CC1	-1	34*	3	-11	-5
COc1cc(NC(=O)CSc2nc(C)c(C)c(C)n2)cc(OC)c1	6	48*	-1	-2	-3
COc1cccc(-c2nn(C)c3sc(C(=O)NCc4ccco4)cc23)c1	-17	36*	0	-28	-3
COc1ccc(OCC(=O)Nc2ccccc2C(=O)N2CCOCC2)cc1	36*	-15	-1	-5	-5
S=C(c1c[nH]c2ccc(Br)cc12)N1CCOCC1	-2	38*	3	-4	0
O=C(Nc1ccc2c(c1)OCO2)c1cnn2cccnc12	28	69*	0	-5	-1
COc1ccc(CCNS(=O)(=O)c2ccc(C3CNC(=O)C3)cc2)cc1OC (configuration not stated)	x	x	x	3	0
CSc1ccc2c(c1)C(N1CCN(C)CC1)Cc1ccccc1S2 (configuration not stated)	-27	81*	2	-29	-4
Cc1cccc(C)c1NC(=O)CN1C(=O)S/C(=C\c2cccn2C)C1=O	1	30*	0	3	1
O=C(CN1C(=O)NC2(CCCCCC2)C1=O)Nc1ccc(Br)cc1Br	16	37*	0	2	-1
CCOP(=O)(OCC)C(Nc1cccc(C(F)(F)F)c1)c1ccc(C)cc1 (configuration not stated)	-17	-10	37*	-9	-2
CC(=O)c1ccc(N2CCN(C(=O)CCCCn3c(=O)[nH]c4ccccc4c3=O)CC2)cc1	-4	x	0	x	x
O=C(/C=C\c1ccc(-c2ccccc2)o1)c1ccccc1	x	x	x	-14	-4
Cn1nc(-c2ccc(Cl)cc2)c2cc(C(=O)NCCCN3CCCC3)sc21	-26	33*	0	11	14
CSCCC(NS(=O)(=O)c1ccc2c(c1)oc(=O)n2C)C(=O)NCc1ccc(Cl)cc1 (configuration not stated)	-10	x	-1	x	x
Cc1cc(NC(=O)CSc2ccccc2)no1	6	2	-1	-22	-2
CCOc1ccc(/C=C2/C(=O)N(c3ccc(OC)cc3)C(=S)N2CC(=O)OC)cc1OCC	-2	17	1	10	-4
SMILES	D2 PAM-1	D2 antag	D2 ag-1	D2 PAM-2	D2 ag-2
O=C1/C(=C/c2ccncc2)SC(=S)N1Nc1ccccc1	1	-2	1	-9	-4
CSc1ccc(CCNC(=O)C2CCN(c3ncnc4c3nc3n4CCCCC3)CC2)cc1	5	x	-1	x	x
COC(=O)c1ccc(C)c(NC(=O)c2ccc(CN3CCc4ccccc4C3)cc2)c1	-29	78*	22	-26	-8
O=C(CSc1ncccn1)N/N=C/c1cccc(OC2CSC2)c1	2	36*	-2	1	-4
C=Cc1ccc(Cn2c(C(=O)O)c(CNC3CCCCC3)c3ccc(C)cc32)cc1	-1	x	0	x	x
NC(=O)c1c(NC(=O)c2ccccc2)sc2c1CCN(Cc1ccccc1)C2	-7	6	44*	-7	-1
Cc1ccc(Nc2nc(N)c([N+](=O)[O-])c(N3CCOCC3)n2)cc1C	21	3	-2	-6	-9
CCOc1ccc2nc(NC(=O)CS(=O)(=O)c3ccc(Cl)cc3)sc2c1	5	x	-2	x	x
CC1CCC2(CC1)NC(=O)N(CC(=O)Nc1sc3c(c1C(N)=O)CCC3)C2=O (configuration not stated)	-1	38*	1	-8	5
Cc1ccc(C(=O)Nc2sc3c(c2C(=O)O)CCCCC3)o1	3	32*	1	4	-1
CCOc1ccc(NC(=O)NC(CC)Cn2nnc3ccccc3c2=O)cc1 (configuration not stated)	11	x	-1	x	x
CC(=O)c1cccc(CN2CCN(Cc3ccc(C)cc3)C(CCO)C2)c1 (configuration not stated)	-27	55*	1	-32	-6
CCCCc1nc2ccccc2n2c(-c3ccc(OC)cc3)c3c(=O)n(C)c(=O)n(C)c3c12	-2	x	x	x	x
O=C(NCc1ccc(Cl)cc1)c1ccc2c(c1)N(Cc1ccccc1F)C(=O)c1ccccc1S2=O (configuration not stated)	-16	x	21	x	x
c1cc2c(cc1Cn1cnnn1)OCO2	-13	1	0	-16	-3
O=C(COC(=O)c1ccc(F)c(S(=O)(=O)N2CCOCC2)c1)c1ccc(Br)cc1	38*	36*	2	21	3
CCN(CCN(C)C)C(=O)C1CCN(S(=O)(=O)c2c(C)noc2/C=C/c2ccccc2F)CC1	-13	-8	1	-3	-3
O=C(Cc1ccccc1)Nc1ccc(Br)c(Cl)c1	31*	-10	-2	-14	0
Cc1ccc(NC(=O)CS(=O)(=O)c2cn(C)c3ccccc23)c(C)c1	8	16	-1	-5	-1
Cc1cc(CN2CCN(c3ccccc3F)CC2)cs1	-28	x	x	x	x
CC(=O)C1=CCC(c2cccc(Cl)c2)N(S(=O)(=O)c2ccc(C)cc2)C1 (configuration not stated)	x	x	x	4	-6
COc1cc(/C=N/NC(N)=O)ccc1OC(=O)c1cccs1	3	-3	0	0	4
Cc1ccccc1SCC(=O)Nc1cc(S(=O)(=O)N2CCOCC2)ccc1N1CCOCC1	-10	x	x	-1	4
